± gives the standard deviation.

In this test the test system is Streptococcus suis HE06. As to the kind of experiment: percent growth relative to DMSO control; higher = less growth inhibition. Conditions: 10 µM; incubation time 18 h. As for the experimental part:
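CLSI broth microdilution: 5x10^4 CFU of Streptococcus suis (strain P1/7 or HE06) incubated with 10 µM Pathogen Box compound in cation-adjusted Mueller Hinton broth, 37 °C, 5% CO2, 18 h. Growth read as OD600 and expressed as percent of the DMSO-treated control (100%); mean ± SD of three independent experiments.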
`CCOc1ccccc1C(=O)Nc1cccc(-c2nc3ncccn3c2C)c1` had a percent growth of 88.1 ± 24%.
As to `OCc1ccc(-c2cncc(Nc3cccc(Cl)c3)c2)cc1`, the percent growth is 88 ± 13%.
To `O=C(c1[nH]nc2c1CCCC2)N1CCN(Cc2ccc3c(c2)OCO3)CC1` belongs 81.9 ± 4.7%.
The compound `CC1CS(=O)(=O)CCN1/N=C/c1ccc([N+](=O)[O-])o1` (stereo unspecified) gave a percent growth of 85.9 ± 6.6%.
With `O=C(NCCc1ccccc1)c1cc(-c2cccnc2)cnc1NCC1CC1`, the percent growth worked out at 88.2 ± 20%.
To `COc1ccc(C(=N)N)cc1-c1cn(-c2ccc(C(=N)N)cc2)nn1` belongs 105 ± 42%.
To `Cc1noc(C)c1C(=O)N1CCCC(c2[nH]c3c(C)cccc3c2-c2ccncc2)C1` (stereo unspecified) belongs 90.2 ± 6.2%; to `NC(CC(=O)c1ccc(Cl)cc1Cl)C(Cl)(Cl)Cl` (stereo unspecified), 58.8 ± 39%.
The result for `Cc1cc(C)c2cc(C(=O)NC3CCCCCCC3)[nH]c2c1` reads 90.5 ± 14%.
On to `Cc1cccnc1NC(=O)c1cccc(OCc2c(C)noc2C)c1`, for which the percent growth came out at 81.4 ± 11%.
To `CC(C)C(NC(=O)Cc1cccc2ccccc12)C(=O)Nc1cccc(C#N)c1` (stereo unspecified) belongs 84.6 ± 21%; to `NC(=O)c1cc(Br)ccc1OCCOc1ccccc1`, 85.2 ± 9.9%; to `C[C@H](c1ccc2c(c1)CCCC2)N(C)c1ncc2c(N)nc(N)nc2n1`, 84.7 ± 9.1%.
To `Cc1ccc(C(=O)Nc2ccc(S(=O)(=O)O)c3cc(S(=O)(=O)O)cc(S(=O)(=O)O)c23)cc1NC(=O)c1cccc(NC(=O)Nc2cccc(C(=O)Nc3cc(C(=O)Nc4ccc(S(=O)(=O)O)c5cc(S(=O)(=O)O)cc(S(=O)(=O)O)c45)ccc3C)c2)c1` belongs 78.7 ± 8.8%; to `COC(=O)c1c(NC(=O)c2c(F)c(F)c(F)c(F)c2F)sc2c1CCCCC2`, 105 ± 7.8%.
As to `CC(=O)NC[C@@H]1CN(c2ccc(N3CCOCC3)c(F)c2)C(=O)O1`, the percent growth came out at 3.9 ± 5.2%.

For the origin of these results see the supplement of paper PMC7866885, “A novel bicyclic 2,4-diaminopyrimidine inhibitor of Streptococcus suis dihydrofolate reductase” (PeerJ, 2021).
